# Assay results reported in PubChem BioAssay (NCATS).
# Records with an inconclusive call do not appear. Entries that show only a call come without a potency. Values without a mark were called inactive. The source made the active and inactive calls. Calls come from the whole dose curve; as a rule, active = well fitted inhibition curve with a large enough effect; inconclusive = small, poorly fitted or top-dose-only effect; inactive = no such curve, though single readings can be large or run the other way.
# Test: Primary qHTS for small molecule stabilizers of the endoplasmic reticulum resident proteome: Secreted ER Calcium Modulated Protein (SERCaMP) assay (AID 1508630)
# Conditions: SH-SY5Y GLuc-SERCaMP (Gaussia luciferase released on ER calcium loss) secretion, thapsigargin, luminescence; series mostly up to 38.4 µM
# Procedure, shortened: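 The SH-SY5Y reporter protocol was run at 3 concentrations up to 38.3 uM (primary) or 11 concentrations (follow-up): 16 h compound, 100 nM thapsigargin for 4 h, then extracellular luciferase luminescence.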
# Potency is the fitted concentration of half-maximal effect.
SMILES,"activity change, negative = inhibition",Potency
Cc1c(C(=O)c2cccc3ccccc23)c2cccc3c2n1[C@H](CN1CCOCC1)CO3,-12% [at 3.88 µM],–
CC(=CCCC1=CCC(C2=CC(=O)OC2O)OC1O)CCC1=C(C)CCCC1(C)C (stereo unspecified),–,inactive
O=C1CCC[C@@H]2[C@H]3CCCN4CCC[C@@H](CN12)[C@@H]34,–,inactive
Clc1cnc(Oc2ccc(Oc3ncc(Cl)cc3Cl)cc2)c(Cl)c1,–,inactive
C[C@]12CCC(=O)C(O)=C1CC[C@@H]1[C@H]3CCC(=O)[C@@]3(C)CC[C@@H]12,–,inactive
c1cc2c(cc1[C@H]1OC[C@H]3[C@H]1CO[C@H]3c1ccc3c(c1)OCO3)OCO2,–,inactive
CC(=O)OCC1=C(C(=O)O)N2C(=O)[C@@H](N)[C@@H]2SC1,–,inactive
C[C@]12N[C@H](Cc3ccccc31)c1ccccc12,–,inactive
O=[N+]([O-])c1ncc[nH]1,–,inactive
C1=C2CCCN[C@H]2[C@@H]2C[C@H]1[C@@H]1CCCCN1C2,–,inactive
CCCN1CCO[C@@H]2c3cc(O)ccc3OC[C@@H]21,–,inactive
CC(=Cc1csc(C)n1)[C@@H]1C[C@H]2O[C@@H]2CCC[C@H](C)[C@@H](O)[C@@H](C)C(=O)C(C)(C)[C@@H](O)CC(=O)O1,–,inactive
CC(O)=C(C#N)C(=O)Nc1cc(Br)ccc1Br,–,inactive
COc1ccc2c(c1)[C@]13CCCCC1C(C2)N(C)CC3 (stereo partly specified),–,473 nM (active)
COc1cccc2c1[C@]13CCN(CC4CC4)[C@H](C2)[C@]1(OC)CCC(=O)C3,–,inactive
CO[C@H]1CCC(O[C@H]2C[C@H]([C@]3(C)CC[C@]4(C[C@H](O)[C@@H](C)[C@@H]([C@@H](C)C=C(C)C(=O)[C@H](C)C[C@H](C)C(=O)O)O4)O3)O[C@]3(O[C@@H]([C@H]4O[C@@](O)(CO)[C@H](C)C[C@H]4C)C[C@H]3C)[C@H]2C)O[C@H]1C (stereo partly specified),–,inactive

SMILES,"activity change, negative = inhibition",Potency
CCC(=O)OC1CCC2C3CCC4=CC(=O)CC[C@@]4(C)C3CC[C@]12C (stereo partly specified),–,inactive
C=C[C@@H]1CN2CCC1C[C@H]2[C@H](O)c1ccnc2ccccc12 (stereo partly specified),–,inactive
COc1cc2cc(c1Cl)N(C)C(=O)C[C@H](OC(=O)C(C)C)[C@]1(C)O[C@H]1[C@H](C)[C@@H]1C[C@@](O)(NC(=O)O1)[C@H](OC)C=CC=C(C)C2,–,inactive
CC(C)(O)C=CC(=O)[C@](C)(O)[C@H]1[C@H](O)C[C@]2(C)[C@@H]3CC=C4[C@@H](C=C(O)C(=O)C4(C)C)[C@]3(C)C(=O)C[C@@]12C,–,inactive
Cc1c(N)nc([C@H](CC(N)=O)NC[C@@H](N)C(N)=O)nc1C(=O)N[C@H](C(=O)N[C@@H](C)[C@H](O)[C@@H](C)C(=O)N[C@@H](C(=O)NCCc1nc(-c2nc(C(=O)NCCC[S+](C)C)cs2)cs1)[C@@H](C)O)C(O[C@H]1O[C@H](CO)[C@H](O)[C@@H](O)[C@@H]1O[C@H]1O[C@H](CO)[C@@H](O)[C@H](OC(N)=O)[C@H]1O)c1cnc[nH]1 (stereo partly specified),–,inactive
C[C@]12CC[C@H]3[C@@H](CCC4=CC(=O)CC[C@@]43C)[C@H]1CC[C@H]2O,–,inactive
C=CCON=C(C[C@H]1O[C@@H]2O[C@]3(C)CC[C@@H]4[C@H](C)CC[C@@H]([C@H]1C)[C@@]24OO3)[C@H]1O[C@@H]2O[C@]3(C)CC[C@H]4[C@H](C)CC[C@@H]([C@@H]1C)[C@@]24OO3,–,inactive
CC(C)N[C@@H]1CCn2c(=O)[nH]c3cccc(c32)[C@@H]1O,–,inactive
C[C@@H]1O[C@@H](O[C@@H]2C=C3CC[C@@H]4[C@@H](CC[C@]5(C)[C@H](c6ccc(=O)oc6)CC[C@@]45O)[C@@]3(C)CC2)[C@H](O)[C@H](O)[C@H]1O,–,inactive
COc1ccc(CC2NCCc3cc(OC)c(OC)cc32)cc1OC (stereo unspecified),–,inactive
N#C[C@H](O[C@@H]1O[C@H](CO[C@@H]2O[C@H](CO)[C@H](O)[C@H](O)[C@H]2O)[C@H](O)[C@H](O)[C@H]1O)c1ccccc1,–,inactive
COC1=CC(C)=C[C@@H](C)[C@@H](O)[C@@H](C)CC(C)=CC=C[C@H](OC)[C@H]([C@@H](C)[C@@H](O)[C@H](C)[C@@]2(O)C[C@@H](O)[C@H](C)[C@@H](C(C)C)O2)OC1=O,–,inactive
CC=C(C)C(=O)N[C@@H](c1ccccc1)[C@@H](O)C(=O)O[C@H]1C[C@@]2(O)[C@@H](OC(=O)c3ccccc3)[C@@H]3[C@]4(OC(C)=O)CO[C@@H]4C[C@H](O)[C@@]3(C)C(=O)[C@H](OC(C)=O)C(=C1C)C2(C)C,–,inactive
C=C[C@@H]1CN2CCC1C[C@@H]2[C@@H](O)c1ccnc2ccccc12 (stereo partly specified),–,inactive
C[C@]12Cc3cn[nH]c3C[C@@H]1CC[C@@H]1[C@H]2CC[C@@]2(C)[C@H]1CC[C@]2(C)O,–,inactive
